{
  "source": "paper PMC7819943",
  "about": "“Rice protein-binding microarrays: a tool to detect cis-acting elements near promoter regions in rice”",
  "note": "Whole data set: some 35,000 sequences, median “fluorescence intensity (a.u.)” near 10,000, cut for the highest 2% near 52,000. Only a selection was taken, and the highest values are over-represented in it overall.",
  "data": [
    {"target": "T1, OsWOX13 (Oryza sativa, UniProt Q5QMM3 1-267)", "T1 sequence": "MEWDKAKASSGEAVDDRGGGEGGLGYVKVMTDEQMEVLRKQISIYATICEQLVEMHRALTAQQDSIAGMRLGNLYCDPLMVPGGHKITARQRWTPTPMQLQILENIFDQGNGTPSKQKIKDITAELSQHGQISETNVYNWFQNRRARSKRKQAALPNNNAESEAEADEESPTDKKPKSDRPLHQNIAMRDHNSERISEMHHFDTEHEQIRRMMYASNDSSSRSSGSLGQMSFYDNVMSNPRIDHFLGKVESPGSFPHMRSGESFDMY", "assay": "protein-binding microarray (RPBM); PBS, 2% BSA, 51.3 ng/ul salmon testes DNA, 50 uM zinc acetate, 200 nM TF, 25 C, 1 h; high values mean tight binding", "conditions": "protein: recombinant; tags: N-terminal polyhistidine and DsRed monomer fusion (pET32a); label: CyDye5-dUTP incorporated in the synthesized complementary strand; 3' TTTTT single-stranded linker to array surface; dsDNA, one strand shown", "how_it_was_run": "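Ni–NTA purification followed expression in E. coli BL21-CodonPlus of transcription factors fused N-terminally to a polyhistidine tag and DsRed. At 200 nM in PBS with 2% BSA, salmon testes DNA and 50 µM zinc acetate, the protein was incubated for 1 h at 25 °C with a custom Agilent array that had been primer-extended with Cy5-dUTP and blocked with 2% BSA. After washing, the array was read on an Axon 4000B scanner. The binding signal is per-feature fluorescence intensity in arbitrary units.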", "values": [
      {"sequence": "TTGGGTGGCAATTATTAATCAGTCATGTCATTCAACTAGACGGAGTCACCTAGTGCAG", "binding signal": "11700 fluorescence intensity (a.u.)"},
      {"sequence": "GCTCTATCACAAAATAAACTAGAGTTATGAAGCTGGATTTCGGAGTCACCTAGTGCAG", "binding signal": "4850 fluorescence intensity (a.u.)"},
      {"sequence": "ACGTAATTATAATTTATTTTGTTATGAGTTGGTTTATCACCGGAGTCACCTAGTGCAG", "binding signal": "62600 fluorescence intensity (a.u.)"},
      {"sequence": "CCTAATTAGTCCATGATTAGTCATAAGTACTACAATAACCCGGAGTCACCTAGTGCAG", "binding signal": "33900 fluorescence intensity (a.u.)"},
      {"sequence": "ACATCTAATTTGAAATGGATGTAGTATATTCTAATTGCATCGGAGTCACCTAGTGCAG", "binding signal": "17000 fluorescence intensity (a.u.)"},
      {"sequence": "CCTGATTAATTGTTAATTTTGCTGATGCAGCTGTTGCTTGCGGAGTCACCTAGTGCAG", "binding signal": "65000 fluorescence intensity (a.u.)"},
      {"sequence": "TCGTTGTAATAATTTGATTTCTTTTGCAGACGGTCTTTATCGGAGTCACCTAGTGCAG", "binding signal": "5300 fluorescence intensity (a.u.)"},
      {"sequence": "ACGTTTAATATTTATAATTAATTTTCAAACATCCGATGTGCGGAGTCACCTAGTGCAG", "binding signal": "19300 fluorescence intensity (a.u.)"},
      {"sequence": "TTTAATTGAACTTGAGTGGTCCAGGTATTAAATGTGGGTCCGGAGTCACCTAGTGCAG", "binding signal": "52200 fluorescence intensity (a.u.)"},
      {"sequence": "CATCCAATCAGTTTAGACAAGGTAAAGTCTCATTTTCACACGGAGTCACCTAGTGCAG", "binding signal": "17800 fluorescence intensity (a.u.)"},
      {"sequence": "ACTTTTCTATTTAATTTTATCTATTTTCTTAATAACTATGCGGAGTCACCTAGTGCAG", "binding signal": "4340 fluorescence intensity (a.u.)"},
      {"sequence": "ACACTTGGAGATTGGTAATAGATTACAGAAAGTTGAATGCCGGAGTCACCTAGTGCAG", "binding signal": "14300 fluorescence intensity (a.u.)"},
      {"sequence": "AAATTGACAAGATAGATCAATATATAATATATCACTACACCGGAGTCACCTAGTGCAG", "binding signal": "10200 fluorescence intensity (a.u.)"},
      {"sequence": "TCCTGATTTCGCCGCCACTTGTAGCATCTGCCCGTGGGGTCGGAGTCACCTAGTGCAG", "binding signal": "5510 fluorescence intensity (a.u.)"},
      {"sequence": "TCAGCTTATTGACTTATATGATTTATAAGCCAATGGATTTCGGAGTCACCTAGTGCAG", "binding signal": "11100 fluorescence intensity (a.u.)"},
      {"sequence": "ACAAACACGTAATAACATTAATTTCAATCTACACATCATACGGAGTCACCTAGTGCAG", "binding signal": "9270 fluorescence intensity (a.u.)"},
      {"sequence": "ATTAGTTGGATTGATTCAAACAAAGAGGTGATAATAATTGCGGAGTCACCTAGTGCAG", "binding signal": "11900 fluorescence intensity (a.u.)"},
      {"sequence": "AGATTAGATTTAGATTAGTCCTATGTGTCTCTTGCCGGGTCGGAGTCACCTAGTGCAG", "binding signal": "19100 fluorescence intensity (a.u.)"},
      {"sequence": "TTAATTAGGAGATATTGATTGATAAACGTACCTCTTGGTGCGGAGTCACCTAGTGCAG", "binding signal": "65300 fluorescence intensity (a.u.)"},
      {"sequence": "GACTTGACTAATTGATTTGTGTAGATTTCTAAAAGCAAGGCGGAGTCACCTAGTGCAG", "binding signal": "58600 fluorescence intensity (a.u.)"},
      {"sequence": "GGGATTGGTTGAGAAAATAAAACAGATATATAAGTTTATCCGGAGTCACCTAGTGCAG", "binding signal": "3160 fluorescence intensity (a.u.)"},
      {"sequence": "AAAGTGACTGAATTTTAAGTCATCGGAAATTTACACGCTCCGGAGTCACCTAGTGCAG", "binding signal": "15400 fluorescence intensity (a.u.)"},
      {"sequence": "CCAAATTCATCTTAATGTTTGATTATGATCAGCATCTTATCGGAGTCACCTAGTGCAG", "binding signal": "4610 fluorescence intensity (a.u.)"},
      {"sequence": "TTGAAATTGGAGATGATGTGACTGAAAAGTTGTGTGTGTACGGAGTCACCTAGTGCAG", "binding signal": "21000 fluorescence intensity (a.u.)"},
      {"sequence": "GTAGATCAATTTCCTTAACCGAATATAGCAAGAATCCGACCGGAGTCACCTAGTGCAG", "binding signal": "3270 fluorescence intensity (a.u.)"},
      {"sequence": "AGTAATTGATTAATTTTGTGACAGAGGTGGTCACTATATGCGGAGTCACCTAGTGCAG", "binding signal": "61000 fluorescence intensity (a.u.)"},
      {"sequence": "TTATAATTAGTATTTTCATTGTTGTTAGATGATAAAACATCGGAGTCACCTAGTGCAG", "binding signal": "17500 fluorescence intensity (a.u.)"},
      {"sequence": "ATTATTTGTGATTTGATTGCTAGTGATTTGAACTAATGGCCGGAGTCACCTAGTGCAG", "binding signal": "64300 fluorescence intensity (a.u.)"},
      {"sequence": "TAGAATTACTTACTAAATTGCTTGTTATATTGAAGATATTCGGAGTCACCTAGTGCAG", "binding signal": "5790 fluorescence intensity (a.u.)"},
      {"sequence": "TGTAATTTGTTCTTGTTATCATCAATCCCATATAAACTGGCGGAGTCACCTAGTGCAG", "binding signal": "22300 fluorescence intensity (a.u.)"},
      {"sequence": "AATTGCTGTTGATTTGCCACTACCACTCTCCCCAACAAGTCGGAGTCACCTAGTGCAG", "binding signal": "6370 fluorescence intensity (a.u.)"},
      {"sequence": "TTTGATTTAATTTGTTCTGCAAACAGTCCGGAAAATGCCTCGGAGTCACCTAGTGCAG", "binding signal": "53500 fluorescence intensity (a.u.)"},
      {"sequence": "ACAATCAATCAATCTTGCTTTCCATTCAAAGTCTTCATTTCGGAGTCACCTAGTGCAG", "binding signal": "35000 fluorescence intensity (a.u.)"},
      {"sequence": "ACAGATTGAGAGGGAGCTCAGGGAACCAGTCTCACAAAATCGGAGTCACCTAGTGCAG", "binding signal": "8100 fluorescence intensity (a.u.)"},
      {"sequence": "ACACAATTATGTCAAGTTCAATTCTCAAGTTTGAATTGGGCGGAGTCACCTAGTGCAG", "binding signal": "5050 fluorescence intensity (a.u.)"},
      {"sequence": "TATAAATATAATTTATCCAAAGAGCATTTATAAGGACTTCCGGAGTCACCTAGTGCAG", "binding signal": "4240 fluorescence intensity (a.u.)"},
      {"sequence": "CCGGATTGCTGGATCATTTTCTTCTCGGCCCATTGGACTCCGGAGTCACCTAGTGCAG", "binding signal": "3410 fluorescence intensity (a.u.)"},
      {"sequence": "CGCGTTGATTAATTAGTCAGTTCGTTAACAACCTCGACTACGGAGTCACCTAGTGCAG", "binding signal": "53000 fluorescence intensity (a.u.)"},
      {"sequence": "AAGATAGATAGATTCATCGCGATCGATCGAGCGGGAGGTACGGAGTCACCTAGTGCAG", "binding signal": "22500 fluorescence intensity (a.u.)"},
      {"sequence": "TATTACATCGATCATATTGATTGTCGATTAGTACACCTTACGGAGTCACCTAGTGCAG", "binding signal": "5790 fluorescence intensity (a.u.)"},
      {"sequence": "ACACAGCTAATTAGCTCTATGACTAAATGAATAAAATGACCGGAGTCACCTAGTGCAG", "binding signal": "25800 fluorescence intensity (a.u.)"},
      {"sequence": "TTAAAATTGATTTTAGGGGATTTTCATCTGAGCTTATGTTCGGAGTCACCTAGTGCAG", "binding signal": "55800 fluorescence intensity (a.u.)"}
    ]}
  ]
}
